Assay results taken from PubChem BioAssay AID1159580 (chemical genetic matrix, 2015).
Where “and” joins values, the source holds several entries; their conditions need not be identical. Equal entries are not always repeated. Hit rate of the full screen: of about 5,500 compounds, about 2,000 (36%) were called active. Not shown: some 18% with an inconclusive outcome. Rule as the data show it: active = normalized growth mostly below about 0.91 (no sharp cut-off); inconclusive = no clear call, values can overlap the other calls; inactive = mostly above about 0.92. The list shows a part of the results.

Assay: chemical genetic growth profiling, strain panel (AID 1159580);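 also: tested at 20 µM; growth read once vehicle control cultures reached saturation at 30 °C; 1 = growth at the plate median or of vehicle wells; lower values mean less growth of the strain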
Conditions: S. cerevisiae deletion strains, growth OD

Measured: normalized growth

CO/N=C(\C(=O)NC1C(=O)N2C(C(=O)O)=C(COC(N)=O)CSC12)c1ccco1 (configuration not stated)
active: locus YBR021W, strain FUR4, stronger effect = lower value 0.0938 | locus YBR229C, strain ROT2, stronger effect = lower value 0.0259 | locus YCL029C, strain bik1, stronger effect = lower value 0.0647 | locus YDL035C, strain GPR1, stronger effect = lower value 0.0509 | locus YDL074C, strain BRE1, stronger effect = lower value 0.0872 | locus YDL101C, strain DUN1, stronger effect = lower value 0.0518 | locus YDL185W, strain tfp1, stronger effect = lower value 0.0709 | locus YDL192W, strain arf1, stronger effect = lower value 0.0602 | locus YDR101C, strain arx1, stronger effect = lower value 0.0636 | locus YDR162C, strain NBP2, stronger effect = lower value 0.0497 | locus YDR318W, strain mcm21, stronger effect = lower value 0.062 | locus YDR388W, stronger effect = lower value 0.0594 | locus YDR502C, strain sam2, stronger effect = lower value 0.057 | locus YEL061C, strain CIN8, stronger effect = lower value 0.0491 | locus YER110C, stronger effect = lower value 0.0738 | locus YER155C, strain BEM2, stronger effect = lower value 0.0713 | locus YER167W, strain BCK2, stronger effect = lower value 0.0538 | locus YGL078C, strain dbp3, stronger effect = lower value 0.387 | locus YGL086W, strain mad1, stronger effect = lower value 0.0523 | locus YGL248W, strain PDE1, stronger effect = lower value 0.0434 | locus YGR135W, strain pre9, stronger effect = lower value 0.0617 | locus YGR252W, strain gcn5, stronger effect = lower value 0.126 | locus YHR079C, strain IRE1 (second series), stronger effect = lower value 0.0616 | locus YHR094C, strain hxt1, stronger effect = lower value 0.0582 | locus YHR129C, strain ARP1, stronger effect = lower value 0.056 | locus YHR200W, strain rpn10, stronger effect = lower value 0.0599 | locus YIL066C, strain RNR3, stronger effect = lower value 0.0444 | locus YIL073C, strain SPO22, stronger effect = lower value 0.121 | locus YIL125W, strain kgd1, stronger effect = lower value 0.161 | locus YIR030C, strain dcg1, stronger effect = lower value 0.0751 | locus YJL134W, strain LCB3, stronger effect = lower value 0.0455 | locus YJL168C, strain set2, stronger effect = lower value 0.0569 | locus YJL187C, strain SWE1 (second series), stronger effect = lower value 0.0486 | locus YJR043C, strain POL32, stronger effect = lower value 0.0695 | locus YKL009W, strain mrt4, stronger effect = lower value 0.311 | locus YKL068W, stronger effect = lower value 0.575 | locus YKL085W, strain MDH1 (second series), stronger effect = lower value 0.0978 | locus YKL085W, strain MDH1, stronger effect = lower value 0.0978 | locus YKL190W, strain CNB1, stronger effect = lower value 0.0476 | locus YKR001C, strain vps1, stronger effect = lower value 0.0619 | locus YLR039C, strain RIC1, stronger effect = lower value 0.0948 | locus YLR058C, strain SHM2, stronger effect = lower value 0.0436 | locus YLR102C, strain apc9, stronger effect = lower value 0.0609 | locus YLR262C, strain YPT6, stronger effect = lower value 0.107 | locus YLR268W, strain sec22, stronger effect = lower value 0.0592 | locus YLR330W, strain CHS5, stronger effect = lower value 0.053 | locus YLR342W, strain FKS1 (second series), stronger effect = lower value 0.0595 | locus YLR371W, strain rom2, stronger effect = lower value 0.0612 | locus YLR418C, strain cdc73, stronger effect = lower value 0.096 | locus YML016C, strain PPZ1, stronger effect = lower value 0.0484 | locus YML032C, strain rad52, stronger effect = lower value 0.0647 | locus YML124C, strain tub3, stronger effect = lower value 0.0613 | locus YMR078C, strain ctf18, stronger effect = lower value 0.0716 | locus YMR223W, strain ubp8, stronger effect = lower value 0.0609 | locus YMR263W, strain SAP30, stronger effect = lower value 0.0627 | locus YMR307W, strain GAS1, stronger effect = lower value 0.13 | locus YNL067W, strain RPL9B, stronger effect = lower value 0.0518 | locus YNL233W, strain BNI4, stronger effect = lower value 0.061 | locus YNL250W, strain rad50, stronger effect = lower value 0.297 | locus YNL271C, strain bni1, stronger effect = lower value 0.224 | locus YNL298W, strain CLA4, stronger effect = lower value 0.235 | locus YNL307C, strain MCK1, stronger effect = lower value 0.0668 | locus YNL322C, strain KRE1, stronger effect = lower value 0.0494 | locus YNR052C, strain pop2, stronger effect = lower value 0.0644 | locus YOL012C, strain htz1 0.173 | locus YOL147C, strain pex11, stronger effect = lower value 0.0578 | locus YOR061W, strain CKA2, stronger effect = lower value 0.0318 | locus YOR069W, strain VPS5, stronger effect = lower value 0.0536 | locus YOR136W, strain idh2, stronger effect = lower value 0.067 | locus YOR144C, strain elg1, stronger effect = lower value 0.0595 | locus YOR184W, strain ser1, stronger effect = lower value 0.062 | locus YOR316C, strain cot1, stronger effect = lower value 0.0579 | locus YPR119W, strain clb2, stronger effect = lower value 0.0597 | locus YPR141C, strain kar3, stronger effect = lower value 0.56 | locus YPR163C, strain tif3, stronger effect = lower value 0.0674 | locus YPR167C, strain met16, stronger effect = lower value 0.0656 | strain wtn01, stronger effect = lower value 0.0569
0.0514 (active) and 1.05 (inactive): locus YHR030C, strain SLT2, stronger effect = lower value
0.0608 (active) and 1.03 (inactive): locus YJL095W, strain BCK1, stronger effect = lower value
inactive: locus YAL021C, strain ccr4, stronger effect = lower value 0.988 | locus YAL026C, strain drs2, stronger effect = lower value 0.984 | locus YAL030W, strain snc1, stronger effect = lower value 0.977 | locus YBL061C, strain skt5, stronger effect = lower value 0.967 | locus YBR009C, strain hhf1, stronger effect = lower value 0.985 | locus YBR023C, strain chs3, stronger effect = lower value 0.964 | locus YBR171W, strain sec66, stronger effect = lower value 0.958 | locus YBR231C, strain swc5, stronger effect = lower value 0.971 | locus YBR279W, strain paf1, stronger effect = lower value 0.975 | locus YCL011C, strain gbp2, stronger effect = lower value 0.968 | locus YCL016C, strain dcc1, stronger effect = lower value 0.969 | locus YCL061C, strain MRC1, stronger effect = lower value 0.969 | locus YCL069W, strain vba3, stronger effect = lower value 0.977 | locus YCR088W, strain abp1, stronger effect = lower value 0.975 | locus YDL005C, strain med2, stronger effect = lower value 0.969 | locus YDL040C, strain nat1, stronger effect = lower value 0.981 | locus YDR001C, strain nth1, stronger effect = lower value 0.976 | locus YDR069C, strain doa4, stronger effect = lower value 0.988 | locus YDR137W, strain rgp1, stronger effect = lower value 0.945 | locus YDR159W, strain sac3, stronger effect = lower value 0.99 | locus YDR195W, strain ref2 1 | locus YDR297W, strain sur2, stronger effect = lower value 0.972 | locus YDR334W, strain swr1, stronger effect = lower value 0.966 | locus YDR335W, strain msn5, stronger effect = lower value 0.975 | locus YDR392W, strain spt3, stronger effect = lower value 0.894 | locus YEL003W, strain gim4, stronger effect = lower value 0.997 | locus YEL037C, strain rad23, stronger effect = lower value 0.967 | locus YEL061C, strain CIN8 (second series), stronger effect = lower value 0.976 | locus YER015W, strain faa2, stronger effect = lower value 0.968 | locus YER016W, strain bim1, stronger effect = lower value 0.992 | locus YER111C, strain swi4, stronger effect = lower value 0.976 | locus YER155C, strain BEM2 (second series), stronger effect = lower value 0.969 | locus YFR010W, strain ubp6, stronger effect = lower value 0.966 | locus YGL167C, strain pmr1, stronger effect = lower value 0.96 | locus YGL173C, strain kem1, stronger effect = lower value 0.969 | locus YGL227W, strain vid30, stronger effect = lower value 0.978 | locus YGL240W, strain doc1, stronger effect = lower value 0.989 | locus YGL253W, strain hxk2, stronger effect = lower value 0.99 | locus YHR013C, strain ard1, stronger effect = lower value 0.964 | locus YHR027C, strain rpn1, stronger effect = lower value 0.978 | locus YHR079C, strain IRE1, stronger effect = lower value 1.08 | locus YHR142W, strain chs7, stronger effect = lower value 0.926 | locus YJL092W, strain hpr5, stronger effect = lower value 0.98 | locus YJL095W, strain BCK1 (second series), stronger effect = lower value 0.98 | locus YJL115W, strain asf1, stronger effect = lower value 0.983 | locus YJL129C, strain trk1, stronger effect = lower value 0.971 | locus YJL154C, strain vps35, stronger effect = lower value 0.971 | locus YJL164C, strain tpk1, stronger effect = lower value 0.977 | locus YJL166W, strain qcr8, stronger effect = lower value 0.962 | locus YJL187C, strain SWE1, stronger effect = lower value 0.971 | locus YJR066W, strain TOR1, stronger effect = lower value 0.972 | locus YKL160W, strain elf1, stronger effect = lower value 0.961 | locus YKR026C, strain gcn3, stronger effect = lower value 0.98 | locus YKR091W, strain srl3, stronger effect = lower value 0.98 | locus YLL001W, strain dnm1, stronger effect = lower value 0.944 | locus YLL026W, stronger effect = lower value 0.991 | locus YLL041C, strain sdh2, stronger effect = lower value 0.971 | locus YLR027C, strain aat2, stronger effect = lower value 0.981 | locus YLR113W, strain HOG1, stronger effect = lower value 1.07 | locus YLR221C, strain rsa3, stronger effect = lower value 0.956 | locus YLR258W, strain gsy2, stronger effect = lower value 0.975 | locus YLR262C, strain YPT6 (second series), stronger effect = lower value 0.967 | locus YLR320W, strain mms22, stronger effect = lower value 0.93 | locus YLR342W, strain FKS1, stronger effect = lower value 0.972 | locus YLR357W, strain rsc2, stronger effect = lower value 0.963 | locus YLR370C, strain arc18, stronger effect = lower value 0.963 | locus YLR384C, strain iki3, stronger effect = lower value 0.968 | locus YML120C, strain ndi1, stronger effect = lower value 0.965 | locus YMR058W, strain fet3, stronger effect = lower value 0.968 | locus YMR125W, strain sto1, stronger effect = lower value 0.979 | locus YMR129W, stronger effect = lower value 0.983 | locus YMR205C, strain PFK2, stronger effect = lower value 0.949 | locus YMR231W, strain pep5, stronger effect = lower value 0.968 | locus YNL071W, strain lat1, stronger effect = lower value 0.974 | locus YNL183C, strain NPR1, stronger effect = lower value 0.966 | locus YNL209W, strain ssb2, stronger effect = lower value 0.985 | locus YNL248C, strain rpa49, stronger effect = lower value 0.966 | locus YNL322C, strain KRE1 (second series), stronger effect = lower value 0.969 | locus YNR049C, strain mso1, stronger effect = lower value 0.978 | locus YOR001W, strain rrp6, stronger effect = lower value 0.984 | locus YOR070C, strain gyp1, stronger effect = lower value 0.988 | locus YOR080W, strain dia2, stronger effect = lower value 0.986 | locus YOR083W, strain WHI5, stronger effect = lower value 0.953 | locus YOR106W, strain vam3, stronger effect = lower value 0.951 | locus YOR231W, strain MKK1, stronger effect = lower value 1.06 | locus YOR265W, strain rbl2, stronger effect = lower value 0.991 | locus YOR270C, strain vph1, stronger effect = lower value 0.96 | locus YOR290C, strain snf2, stronger effect = lower value 0.958 | locus YPL051W, strain arl3, stronger effect = lower value 0.97 | locus YPL078C, strain atp4, stronger effect = lower value 0.957 | locus YPL106C, strain sse1, stronger effect = lower value 0.941 | locus YPL240C, strain hsp82, stronger effect = lower value 0.982 | locus YPL256C, strain CLN2, stronger effect = lower value 1.07
